This note sets out measurements from the supplement of paper PMC10849652.

About 7,900 targets were measured; listed, in parts, are those with a hit and a random draw of the rest. About 0.6% of all pairs of compound and target were hits.

Chain of UniProt Q15642 (Q15642 whole entry, looked up): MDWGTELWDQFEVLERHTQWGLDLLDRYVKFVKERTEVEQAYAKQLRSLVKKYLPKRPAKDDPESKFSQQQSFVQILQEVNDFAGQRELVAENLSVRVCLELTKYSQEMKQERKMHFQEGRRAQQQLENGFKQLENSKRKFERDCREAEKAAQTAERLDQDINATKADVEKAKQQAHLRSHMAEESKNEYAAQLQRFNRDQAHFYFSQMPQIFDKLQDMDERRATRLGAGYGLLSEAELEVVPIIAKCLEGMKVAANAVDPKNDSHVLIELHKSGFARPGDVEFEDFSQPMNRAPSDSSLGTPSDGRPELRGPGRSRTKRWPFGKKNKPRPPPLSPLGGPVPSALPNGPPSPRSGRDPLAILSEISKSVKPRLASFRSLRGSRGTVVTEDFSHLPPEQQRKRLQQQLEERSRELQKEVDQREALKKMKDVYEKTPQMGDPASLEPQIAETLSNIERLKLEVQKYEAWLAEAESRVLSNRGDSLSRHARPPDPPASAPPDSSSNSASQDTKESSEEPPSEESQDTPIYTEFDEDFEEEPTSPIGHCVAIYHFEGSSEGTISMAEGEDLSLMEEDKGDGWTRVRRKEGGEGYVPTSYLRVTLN
Chain of UniProt A0JNW5 (A0JNW5 whole entry, looked up): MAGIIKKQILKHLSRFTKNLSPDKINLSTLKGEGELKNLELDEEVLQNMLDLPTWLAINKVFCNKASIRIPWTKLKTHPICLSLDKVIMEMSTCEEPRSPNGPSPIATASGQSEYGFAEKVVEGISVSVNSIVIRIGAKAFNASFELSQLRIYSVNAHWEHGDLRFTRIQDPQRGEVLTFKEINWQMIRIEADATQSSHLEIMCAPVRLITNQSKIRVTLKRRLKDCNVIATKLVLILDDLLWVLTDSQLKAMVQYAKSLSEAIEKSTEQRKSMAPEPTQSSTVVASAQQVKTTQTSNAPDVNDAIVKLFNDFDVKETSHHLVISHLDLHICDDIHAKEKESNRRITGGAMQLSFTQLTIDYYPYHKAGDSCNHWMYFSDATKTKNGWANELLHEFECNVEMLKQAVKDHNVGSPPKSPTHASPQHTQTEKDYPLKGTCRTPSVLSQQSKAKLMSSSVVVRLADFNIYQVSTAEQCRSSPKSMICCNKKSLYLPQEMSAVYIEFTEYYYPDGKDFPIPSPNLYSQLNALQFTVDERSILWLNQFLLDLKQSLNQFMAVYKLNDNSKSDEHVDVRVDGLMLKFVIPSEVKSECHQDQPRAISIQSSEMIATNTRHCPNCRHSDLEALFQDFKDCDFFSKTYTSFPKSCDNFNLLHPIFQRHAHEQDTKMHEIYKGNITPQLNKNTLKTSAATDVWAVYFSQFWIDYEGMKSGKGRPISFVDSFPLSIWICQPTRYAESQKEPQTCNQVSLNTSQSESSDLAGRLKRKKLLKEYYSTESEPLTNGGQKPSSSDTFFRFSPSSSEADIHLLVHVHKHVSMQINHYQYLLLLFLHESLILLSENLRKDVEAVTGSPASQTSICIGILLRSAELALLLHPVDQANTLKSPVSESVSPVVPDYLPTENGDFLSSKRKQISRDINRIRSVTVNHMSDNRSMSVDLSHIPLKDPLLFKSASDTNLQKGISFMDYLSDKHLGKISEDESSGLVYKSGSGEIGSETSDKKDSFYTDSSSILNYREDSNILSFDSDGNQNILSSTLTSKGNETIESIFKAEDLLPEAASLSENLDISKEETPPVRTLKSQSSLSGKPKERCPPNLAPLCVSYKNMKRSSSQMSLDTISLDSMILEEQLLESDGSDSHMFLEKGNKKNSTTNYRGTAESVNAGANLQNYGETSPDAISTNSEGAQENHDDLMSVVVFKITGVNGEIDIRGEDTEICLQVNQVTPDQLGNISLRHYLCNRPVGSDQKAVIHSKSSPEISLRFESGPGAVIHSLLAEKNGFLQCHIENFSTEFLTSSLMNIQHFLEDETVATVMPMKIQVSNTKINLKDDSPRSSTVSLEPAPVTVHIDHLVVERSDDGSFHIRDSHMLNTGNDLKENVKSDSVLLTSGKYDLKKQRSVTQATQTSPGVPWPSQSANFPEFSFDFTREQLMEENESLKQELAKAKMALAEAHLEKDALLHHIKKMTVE
Chain of UniProt Q8IY95 (Q8IY95 whole entry, looked up): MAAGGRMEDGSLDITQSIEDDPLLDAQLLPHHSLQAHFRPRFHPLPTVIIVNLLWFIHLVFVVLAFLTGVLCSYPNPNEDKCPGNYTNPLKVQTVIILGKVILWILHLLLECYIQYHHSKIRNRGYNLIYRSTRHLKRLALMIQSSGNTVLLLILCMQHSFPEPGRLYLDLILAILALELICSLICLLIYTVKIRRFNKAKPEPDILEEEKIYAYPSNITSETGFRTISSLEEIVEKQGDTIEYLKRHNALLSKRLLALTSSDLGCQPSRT
Chain of UniProt Q86UV5 (Q86UV5 whole entry, looked up): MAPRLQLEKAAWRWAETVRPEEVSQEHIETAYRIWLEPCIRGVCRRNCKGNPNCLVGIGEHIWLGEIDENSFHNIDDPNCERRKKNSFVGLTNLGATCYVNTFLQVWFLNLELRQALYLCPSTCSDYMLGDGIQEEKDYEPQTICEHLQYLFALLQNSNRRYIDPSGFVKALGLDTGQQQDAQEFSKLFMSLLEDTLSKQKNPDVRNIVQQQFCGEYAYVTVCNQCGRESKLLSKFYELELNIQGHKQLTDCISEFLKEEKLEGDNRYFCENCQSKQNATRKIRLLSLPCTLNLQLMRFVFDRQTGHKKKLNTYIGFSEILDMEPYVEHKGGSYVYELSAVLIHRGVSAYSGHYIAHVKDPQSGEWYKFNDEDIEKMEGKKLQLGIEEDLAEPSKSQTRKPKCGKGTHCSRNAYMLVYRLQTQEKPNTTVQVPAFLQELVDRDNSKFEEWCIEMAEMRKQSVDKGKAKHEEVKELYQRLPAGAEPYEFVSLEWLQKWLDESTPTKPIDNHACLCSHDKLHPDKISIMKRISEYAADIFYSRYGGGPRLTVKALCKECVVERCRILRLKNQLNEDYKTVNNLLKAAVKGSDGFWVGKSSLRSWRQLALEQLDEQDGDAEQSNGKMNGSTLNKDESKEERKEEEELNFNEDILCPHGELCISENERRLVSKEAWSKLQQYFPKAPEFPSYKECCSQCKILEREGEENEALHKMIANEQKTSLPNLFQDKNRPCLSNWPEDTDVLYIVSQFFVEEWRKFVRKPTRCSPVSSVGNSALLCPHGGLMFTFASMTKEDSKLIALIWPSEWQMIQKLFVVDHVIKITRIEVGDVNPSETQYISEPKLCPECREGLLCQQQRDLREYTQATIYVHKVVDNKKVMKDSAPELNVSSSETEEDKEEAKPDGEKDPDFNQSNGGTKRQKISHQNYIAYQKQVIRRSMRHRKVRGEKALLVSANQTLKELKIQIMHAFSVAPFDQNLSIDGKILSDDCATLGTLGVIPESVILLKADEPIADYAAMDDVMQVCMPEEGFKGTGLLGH
Chain of UniProt Q9HAD4 (Q9HAD4 whole entry, looked up): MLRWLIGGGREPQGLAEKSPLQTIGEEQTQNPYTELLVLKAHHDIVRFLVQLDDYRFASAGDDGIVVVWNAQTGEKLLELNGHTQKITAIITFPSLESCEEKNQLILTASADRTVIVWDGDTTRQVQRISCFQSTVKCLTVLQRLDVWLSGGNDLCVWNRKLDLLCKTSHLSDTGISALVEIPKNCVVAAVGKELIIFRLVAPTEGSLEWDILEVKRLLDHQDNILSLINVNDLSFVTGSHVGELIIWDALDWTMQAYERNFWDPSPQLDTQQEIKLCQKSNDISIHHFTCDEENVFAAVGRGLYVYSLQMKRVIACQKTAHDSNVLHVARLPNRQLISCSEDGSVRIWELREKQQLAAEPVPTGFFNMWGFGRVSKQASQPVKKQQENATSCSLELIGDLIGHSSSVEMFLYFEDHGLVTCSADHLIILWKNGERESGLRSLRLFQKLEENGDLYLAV
Chain of UniProt Q9NZ09 (Q9NZ09 whole entry, looked up): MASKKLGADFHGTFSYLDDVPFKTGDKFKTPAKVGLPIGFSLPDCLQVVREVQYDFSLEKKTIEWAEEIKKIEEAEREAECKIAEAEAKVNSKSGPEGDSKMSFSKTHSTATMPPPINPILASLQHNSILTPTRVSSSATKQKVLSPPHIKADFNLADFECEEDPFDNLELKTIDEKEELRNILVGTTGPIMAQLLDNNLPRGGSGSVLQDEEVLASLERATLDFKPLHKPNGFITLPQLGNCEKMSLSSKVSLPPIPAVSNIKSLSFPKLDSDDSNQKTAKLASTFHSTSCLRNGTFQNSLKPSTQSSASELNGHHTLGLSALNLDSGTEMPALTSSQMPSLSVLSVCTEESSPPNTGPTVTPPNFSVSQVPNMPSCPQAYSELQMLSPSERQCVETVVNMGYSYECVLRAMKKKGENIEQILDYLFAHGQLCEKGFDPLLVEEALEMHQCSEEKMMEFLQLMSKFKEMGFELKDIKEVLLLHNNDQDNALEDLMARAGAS
Chain of UniProt Q8N1B4 (Q8N1B4 whole entry, looked up): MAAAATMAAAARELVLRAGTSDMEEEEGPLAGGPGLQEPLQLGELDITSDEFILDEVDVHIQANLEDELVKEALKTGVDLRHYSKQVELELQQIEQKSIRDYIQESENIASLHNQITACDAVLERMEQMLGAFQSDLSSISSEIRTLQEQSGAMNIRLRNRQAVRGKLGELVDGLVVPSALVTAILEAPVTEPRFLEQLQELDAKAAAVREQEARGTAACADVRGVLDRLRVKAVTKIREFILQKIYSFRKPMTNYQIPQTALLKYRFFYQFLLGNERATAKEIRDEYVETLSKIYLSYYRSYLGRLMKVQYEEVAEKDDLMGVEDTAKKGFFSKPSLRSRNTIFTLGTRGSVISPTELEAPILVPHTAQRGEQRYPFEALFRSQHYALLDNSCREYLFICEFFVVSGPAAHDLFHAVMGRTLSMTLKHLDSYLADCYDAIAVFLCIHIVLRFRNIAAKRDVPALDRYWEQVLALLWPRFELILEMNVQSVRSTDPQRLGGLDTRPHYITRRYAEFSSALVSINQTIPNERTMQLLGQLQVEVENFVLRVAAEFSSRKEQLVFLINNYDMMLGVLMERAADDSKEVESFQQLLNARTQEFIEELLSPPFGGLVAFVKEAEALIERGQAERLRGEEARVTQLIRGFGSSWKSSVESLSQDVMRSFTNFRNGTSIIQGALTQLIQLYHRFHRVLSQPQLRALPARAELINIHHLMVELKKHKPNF

Compound in the first assay: CS(=O)(=O)c1ccc(-c2cnc(N)c(C(=O)Nc3ccccc3)n2)cc1
The assay is described as follows: log2 fold change, soluble protein after heating vs DMSO (PISA); higher = thermal stabilisation; K562 cells, 10 uM, 30 min; active = over 0.2 and 3.5 SD of the protein, either way, in both replicates (recomputed). An outline of the steps: (§1)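 Aliquots of K562 cells (2×10^6 cells/mL) treated with 10 μM compound for 30 min were heated for 3 min over 48°C-58°C. After pooling and extraction in PBS with 0.5% NP-40 at 4°C, soluble protein from a 21,000xg, 90 min spin was quantified by TMTpro 16plex LC-MS/MS with channel sums equalised. Thermal stability is expressed against control samples, from duplicates, as a log2 fold change.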
Regarding TMEM214 (UniProt Q6NUQ4), the log2 fold change is -0.018 (inactive).

For the target WDR62 isoform 4 (UniProt O43379), the log2 fold change was 0.064 (inactive).

In the case of VPS11 (UniProt Q9H270), the log2 fold change is 0.009 (inactive).

With WASHC2C, A0A096LPC5, the log2 fold change is -0.078 (inactive).

For WNK1 isoform 7 (UniProt Q9H4A3), the log2 fold change is 0.022 (inactive).

VPS52 (UniProt Q8N1B4): the log2 fold change was -0.001 (inactive).

Consider TPM2 (UniProt P07951), for which the log2 fold change was -0.016 (inactive).

In the case of WASHC2A (UniProt Q641Q2), the log2 fold change was 0.025 (inactive).

Take TRAPPC11 (UniProt Q7Z392): the log2 fold change was -0.004 (inactive).

Consider WDHD1 (UniProt O75717), for which the log2 fold change was 0.038 (inactive).

On to TXNIP (UniProt Q9H3M7), for which the log2 fold change was 0.05 (inactive).

Turning to VPS41 (UniProt P49754), the log2 fold change was 0.003 (inactive).

For the target TRIP10 (UniProt Q15642), the log2 fold change was 0.08 (inactive).

As for TRIP10 isoform 2 (UniProt Q15642), the log2 fold change is 0.132 (inactive).

For the target USP48 isoform 8 (UniProt Q86UV5), the log2 fold change is 0.03 (inactive).

With VPS8 (UniProt Q8N3P4), the log2 fold change was 0.024 (inactive).

For TOM1L1 (UniProt O75674), the log2 fold change was -0.001 (inactive).

Consider TMTC3 (UniProt Q6ZXV5), for which the log2 fold change is 0.054 (inactive).

For the target TPP1 (UniProt O14773), the log2 fold change was 0.025 (inactive).

Consider VPS28 (UniProt Q9UK41), for which the log2 fold change was 0.01 (inactive).

With TMEM9 (UniProt Q9P0T7), the log2 fold change was -0.026 (inactive).

As to TNPO3 (UniProt Q9Y5L0), the log2 fold change is -0.028 (inactive).

As to WAPL isoform 3 (UniProt Q7Z5K2), the log2 fold change was 0.052 (inactive).

Regarding TMEM192 (UniProt Q8IY95), the log2 fold change was 0.074 (inactive).

Turning to UHRF1BP1L (UniProt A0JNW5), the log2 fold change was 0.001 (inactive).

For TTI1 (UniProt O43156), the log2 fold change was 0.075 (inactive).

Regarding USP34 (UniProt Q70CQ2), the log2 fold change is -0.049 (inactive).

With UBE2E3 (UniProt Q969T4), the log2 fold change is 0.008 (inactive).

As for VDAC1 (UniProt P21796), the log2 fold change was 0 (inactive).

Take TRMT10A (UniProt Q8TBZ6): the log2 fold change was 0.012 (inactive).

On to USP25 isoform 3 (UniProt Q9UHP3), for which the log2 fold change is 0.042 (inactive).

With UBAP1 isoform 4 (UniProt Q9NZ09), the log2 fold change is -0.003 (inactive).

Take TMEM63B (UniProt Q5T3F8): the log2 fold change is -0.127 (inactive).

Turning to USP24 (UniProt Q9UPU5), the log2 fold change was 0.062 (inactive).

As to WDR41 (UniProt Q9HAD4), the log2 fold change is 0.01 (inactive).

Turning to TRAM1 (UniProt Q15629), the log2 fold change was 0.075 (inactive).

Compound in a further assay: C[C@@H](Oc1cc(-c2cnn(C3CCNCC3)c2)cnc1N)c1c(Cl)ccc(F)c1Cl [crizotinib]
Described as above. An outline of the steps: as §1
Turning to TMEM214 (UniProt Q6NUQ4), the log2 fold change was 0.123 (inactive).

As for WDR62 isoform 4 (UniProt O43379), the log2 fold change is -0.137 (inactive).

VPS11 (UniProt Q9H270): the log2 fold change was -0.373 (active).

As to WASHC2C, A0A096LPC5, the log2 fold change was -0.363 (inactive).

For WNK1 isoform 7 (UniProt Q9H4A3), the log2 fold change was -0.061 (inactive).

As to VPS52 (UniProt Q8N1B4), the log2 fold change was -0.102 (inactive).

With TPM2 (UniProt P07951), the log2 fold change is -0.012 (inactive).

WASHC2A (UniProt Q641Q2): the log2 fold change was -0.28 (active).

As to TRAPPC11 (UniProt Q7Z392), the log2 fold change is 0.008 (inactive).

For WDHD1 (UniProt O75717), the log2 fold change is 0.021 (inactive).

On to TXNIP (UniProt Q9H3M7), for which the log2 fold change was -0.36 (inactive).

As for VPS41 (UniProt P49754), the log2 fold change was -0.213 (inactive).

For TRIP10 (UniProt Q15642), the log2 fold change was -0.009 (inactive).

With TRIP10 isoform 2 (UniProt Q15642), the log2 fold change is 0.056 (inactive).

USP48 isoform 8 (UniProt Q86UV5): the log2 fold change was -0.036 (inactive).

As for VPS8 (UniProt Q8N3P4), the log2 fold change is -0.12 (inactive).

Regarding TOM1L1 (UniProt O75674), the log2 fold change is 0.08 (inactive).

TMTC3 (UniProt Q6ZXV5): the log2 fold change is -0.088 (inactive).

In the case of TPP1 (UniProt O14773), the log2 fold change was -0.371 (active).

For the target VPS28 (UniProt Q9UK41), the log2 fold change is 0.051 (inactive).

Take TMEM9 (UniProt Q9P0T7): the log2 fold change is -0.026 (inactive).

Regarding TNPO3 (UniProt Q9Y5L0), the log2 fold change was -0.151 (inactive).

In the case of WAPL isoform 3 (UniProt Q7Z5K2), the log2 fold change was -0.23 (inactive).

As for TMEM192 (UniProt Q8IY95), the log2 fold change was -0.45 (active).

As to UHRF1BP1L (UniProt A0JNW5), the log2 fold change is -0.04 (inactive).

Take TTI1 (UniProt O43156): the log2 fold change is -0.143 (inactive).

As to USP34 (UniProt Q70CQ2), the log2 fold change was -0.142 (inactive).

As to UBE2E3 (UniProt Q969T4), the log2 fold change was 0 (inactive).

Take VDAC1 (UniProt P21796): the log2 fold change is 0.076 (inactive).

Turning to TRMT10A (UniProt Q8TBZ6), the log2 fold change is 0.01 (inactive).

For USP25 isoform 3 (UniProt Q9UHP3), the log2 fold change is -0.003 (inactive).

Regarding UBAP1 isoform 4 (UniProt Q9NZ09), the log2 fold change was -0.008 (inactive).

For TMEM63B (UniProt Q5T3F8), the log2 fold change was 0.045 (inactive).

Take USP24 (UniProt Q9UPU5): the log2 fold change is 0.204 (inactive).

On to WDR41 (UniProt Q9HAD4), for which the log2 fold change was -0.093 (inactive).

As to TRAM1 (UniProt Q15629), the log2 fold change is -0.587 (active).
